# An excerpt weighted towards active compounds, which were near 3% of everything screened.
# Chronic BCR inh: chronic active BCR signaling inhibition | ABC-DLBCL IkBa-CBG/CBR reporter, luminescence ratio, 4 h | Potency, µM (doses to about 46.1 µM), for the others: at the highest dose activity change, negative = inhibition, most hits filed as inhibitors | 340,000 tested, 0.05% active | AID 493014; active = well fitted inhibition curve with a large enough effect in the signal ratio, with a control signal flat, not every such curve was filed as active; inconclusive = small, poorly fitted or top-dose-only effect, or effect the other way, or a change in a side signal; the % refers to the signal ratio;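 also: potency is read from the fitted curve at half-maximal effect; plate controls were basal doxycycline-induced cells for no effect and cells given 10 µM MG132 for full effect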
#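 Concentration-response series (up to 46 uM) were applied to TMD8 dual-reporter cells for 4 h at 37C with doxycycline. Green/red ratio, after filter-overlap correction, defined %Activity; red signal alone was normalised to basal cells and zero luminescence.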
# LDHA block: inhibitors of human lactate dehydrogenase A; P00338; 480,000 tested, 0.15% active; purified LDHA, NADH/diaphorase-resazurin fluorescence; hits give low values; activity change, % (values are at about 110 or 230 µM); in the data active = activity change below about -30%; inconclusive = mostly about -25% to -30%;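 also: plate controls were DMSO wells for no effect and wells without enzyme for full effect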
#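 LDH5 2 nM; NADH 0.06 mM, pyruvate 0.2 mM; 200 mM Tris pH 7.4, EDTA, Tween-20; 5 min RT. Detection: diaphorase 0.133 mg/mL + resazurin 37 µM, fluorescence ex540/em590 at 0 and 20 min; normalized to enzyme-free and DMSO wells.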
# hERG WT inh: blocks the wildtype human KCNH2 potassium channel; 340,000 tested, 0.37% active; activity change, % at 1.84 µM; AID 720551; U2OS, BacMam KCNH2, thallium flux FluxOr; hits give low values; Q12809;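 active = maximum activity change below -70%; inconclusive = maximum activity change between -70% and -50%; inactive = maximum activity change above -50%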; also: % is scaled to controls: 0 for no effect and ±100 for the full control effect
#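 U2OS cells transduced with wild-type KCNH2 virus are loaded with FluxOr dye for 45 min, and thallium flux is measured in kinetic reads before and after stimulation buffer. Rate constants are normalized to DMSO controls.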
# KCNH2 3.1 inh: blocks the human KCNH2 3.1 channel isoform | U2OS KCNH2 3.1, thallium flux FluxOr; hits give low values | activity change, % (tested at about 1.8 µM) | 340,000 tested, 0.95% active | AID 720553;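 active = maximum activity change below -70%; inconclusive = maximum activity change from -70% to -50%; inactive = maximum activity change above -50%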;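 also: thallium influx rate constant from kinetic fluorescence after stimulation buffer; % is scaled to controls: 0 for no effect and ±100 for the full control effect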
#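 Virally transduced U2OS (3.1 isoform, 4 h infection in dark at RT) → overnight 37 C → FluxOr + Red40 in HBSS/HEPES, 45 min → stimulation buffer, 2 min kinetic read → rate constant vs DMSO controls.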
# ALOX12 inh: inhibitors of human 12S-lipoxygenase ALOX12. purified 12hLO, xylenol orange hydroperoxide absorbance. Potency, µM (titrated, usually from 108 µM), inactives show top-dose activity change, negative = inhibition, hits mostly inhibitors. 580,000 tested, 1.1% active. AID 1671190; active = well fitted inhibition curve with a large enough effect; inconclusive = small, poorly fitted or top-dose-only effect, or another doubt; inactive = no such curve, though single readings can be large or run the other way; also: potency is read from the fitted curve at half-maximal effect; % is scaled to controls: 0 for no effect and ±100 for the full control effect
#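 Purified human 12hLO (150 nM final) in 25 mM Hepes, 0.01% Triton X-100, pH 7.0 was preincubated 15 min at room temperature with compound. Then 40 uM arachidonic acid was added, 30 min. Hydroperoxide was read by Fe-XO absorbance ratio 573/405 nm.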
# ClpP mod: qHTS Assay for Activators of ClpP; ATP-dependent Clp protease proteolytic subunit (Bacillus subtilis (strain 168)), P80244; purified B. subtilis ClpP, FRET peptide cleavage, 20 min; Potency, µM (series often up to 57.5 µM), inactives show at the top dose activity change, negative = active; 340,000 tested, 1.9% active; AID 651965, 2013; active = well fitted falling curve with a large enough effect; inconclusive = small, poorly fitted or top-dose-only effect; inactive = no such curve, though single readings can be large or run the other way; also: potency is read from the fitted curve at half-maximal effect; the source files actives as falling curves though it sought activators and does not explain the sign; nearly all actives have a fitted effect of over 65% in size
# Target sequence (P80244 whole entry, looked up): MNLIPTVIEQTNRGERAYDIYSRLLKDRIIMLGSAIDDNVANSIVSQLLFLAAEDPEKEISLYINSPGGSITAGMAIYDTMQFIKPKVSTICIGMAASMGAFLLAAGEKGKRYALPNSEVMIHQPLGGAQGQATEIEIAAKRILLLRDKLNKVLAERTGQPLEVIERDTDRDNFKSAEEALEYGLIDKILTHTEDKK
#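 ClpP 10 microg/mL final, pH 8 Tris/KCl buffer with BSA, glycerol, Tween-20; compound pinned in; FRET-FV substrate; RT 20 min; Ex320/Em430; ΔFRET vs ADEP 5.8 microM, DMSO, no enzyme.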
# * = called active by the depositor; i = inactive; u = inconclusive; x = not tested or not shown; [ ] = another dose, or the depositor's remark.
SMILES,Chronic BCR inh,LDHA block,hERG WT inh,KCNH2 3.1 inh,ALOX12 inh,ClpP mod
CCc1cccc(CC)c1NC(=O)C1CC(=O)N(c2ccc3c(c2)OCCO3)C1 (centres undefined),u,-6.3,4.4,13.2,u,-0.4%
CCCSc1ccc(C(=O)CCN(C)C)cc1,x,0.2,x,x,31.6µM*,x
O=C(NC(=S)Nc1ccccc1C(=O)O)c1ccc2ccccc2c1,u,-6.1,7.6,10.9,25.1µM*,x
Cc1cccc(Nc2nc(-c3ccc4c(c3)CCN4S(C)(=O)=O)cs2)c1,x,-0.2,x,x,35.5µM*,x
N#C/C(=C\c1c(Cl)cccc1Cl)c1nc2ccccc2o1,-10.1%,0.0,-6.0,-6.2,-19.7%,3.98µM*
COC(=O)c1ccc(C2C(C#N)=C(N)Oc3cc(O)ccc32)cc1 (centres undefined),-0.3%,0.4,-3.3,-12.8,25.1µM*,x
O=C(NC1CCCc2c1[nH]c1ccc(F)cc21)c1cccs1 (centres undefined),x,x,x,x,27.0%,x
O=S(=O)(c1ccccc1)N1CCN(CCO)CC1,7.5%,0.3,-1.1,2.4,13.8%,1.2%
C/C(=N\Nc1ccccc1)c1cccc([N+](=O)[O-])c1,x,14.3,x,x,6.31µM*,x
CCCOc1ccc(-c2nc(OCC)c3ccccc3n2)cc1,18.7%,5.3,6.3,6.2,4.8%,31.6µM*
CC(C)OCCCNC(=O)Cn1c(-c2cccs2)cc2cc(F)ccc21,x,-1.6,x,x,-16.0%,4.1%
CN(CCOc1ccccc1)C(=O)C1CCN(C(=O)c2ccc(F)cc2)CC1,1.3%,-6.3,2.2,-9.3,-28.8%,22.4µM*
COc1ccccc1Oc1coc2c(CN3CCN(C)CC3)c(O)ccc2c1=O,7.4%,0.2,2.9,-2.6,19.8%,25.1µM*
COc1cc2oc3ccccc3c2cc1N(CC(=O)N(C)C)S(=O)(=O)c1ccccc1,x,-1.7,17.3,-84.2*,11.6%,0.7%
COc1ccc(NC(=O)NCCN2CCc3ccccc3C2)cc1,u,0.4,7.5,13.2,u,1.5%
O=C(Nc1ccc2c(c1)OCO2)c1ccccn1,u,0.6,0.5,17.0,5.62µM*,-2.6%
Cn1c(C(=O)N2CCN(c3nc4ccccc4s3)CC2)cc2sccc21,-12.1%,-5.2,-3.3,-2.1,-21.1%,7.2%
Cc1c(P(=O)(c2ccccc2)c2ccccc2)c2ccccc2n1C,x,4.5,x,x,20µM*,x
Cc1ccccc1-c1cc2nc(-c3ccc([N+](=O)[O-])cc3)cc(=O)n2[nH]1,1.5%,-4.0,-10.1,3.6,u,x
CC(C)(C)CCN1CC(Oc2cccc(C(=O)N3CCOCC3)c2)C1,x,x,x,x,22.4µM*,x
COc1ccc(-c2cc(C3CCN(c4cc(Cl)nc(N)n4)CC3)[nH]n2)cc1,u,-2.5,2.4,-14.9,13.1%,-1.5%
CCOC1(/N=C(\C)NS(=O)(=O)c2ccc(Cl)cc2)C(C)=CC(=O)C=C1C,-5.0%,3.7,17.1,-98.6*,50.5%,x
Cc1ccc(S(=O)(=O)N(C)c2ccc(OCc3cccc(C)c3)cc2)cc1,15.6%,-0.7,0.5,-8.5,-13.1%,22.4µM*
COc1cc2c(C)nc3c(c(C)nn3-c3ccccc3)c2cc1OC,-3.0%,-5.4,17.7,-80.8*,9.1%,x
O=C(NCc1ccccn1)C(=O)N/N=C/c1ccc2c(c1)OCO2,-24.3%,0.7,-6.7,-106.0*,6.5%,0.6%
SMILES,Chronic BCR inh,LDHA block,hERG WT inh,KCNH2 3.1 inh,ALOX12 inh,ClpP mod
Cc1cc(=O)n2[nH]c(-c3ccc(Cl)cc3)cc2n1,u,0.9,-0.4,7.3,-2.8%,28.2µM*
Cc1cccc(N/C=C/C(=O)C(F)(F)F)c1,x,11.6,x,x,10.5%,x
O=C(c1coc(=O)c(Br)c1)N1CCCc2ccccc21,2.3%,15.6,-11.3,-9.7,7.08µM*,12.6µM*
Cc1ccc(C)c(CN2CCC3(CCC(=O)N(CCc4ccncc4)C3)CC2)c1,x,x,x,x,92.5%,x
CSc1ccccc1C(=O)Nc1cccc([N+](=O)[O-])c1,-1.5%,-8.3,0.6,16.7,-13.3%,-20.9%
O=C(Nc1ccc(F)c(Cl)c1)Nc1csc2ccccc12,u,-12.1,2.0,-5.2,u,x
Cc1cc(C)cc(C(=O)NCC(c2ccccc2)c2c[nH]c3ccccc23)c1 (centres undefined),x,-2.8,x,x,u,x
COc1ccc(CCC(=O)N2CCC3(CC2)NC(=O)N(c2cccc(F)c2)N3)cc1,x,x,x,x,5.01µM*,x
Cc1cccc(C(=O)Nc2ccccc2OCc2cc(=O)n3cc(C)ccc3n2)c1,x,4.0,x,x,-5.1%,-2.9%
COC(=O)C1(NC(=O)COc2cc(Cl)ccc2Cl)CCCCCC1,x,-30.5*,x,x,-14.2%,x
CCc1ccc(-n2nc(CO)c(C(=O)NCCCCc3ccccc3)n2)cc1,x,-8.3,x,x,-0.7%,u
CCc1cccc(C)c1NC(=O)Cc1nn(C)c(=O)c2ccccc12,x,0.7,x,x,u,x
CCCC(C)NC(=O)COc1cc2oc(=O)cc(-c3ccccc3)c2cc1Cl (centres undefined),x,-5.8,x,x,u,x
CCN(CC)CCOC(=O)C(Cc1ccco1)Cc1cccc2ccccc12 (centres undefined),x,-14.6,-7.0,-73.8*,0.0%,x
COc1ccc(NC(=O)CN2CCN(c3ccccc3Cl)CC2)cc1,-0.5%,-1.8,10.9,-8.0,0.0%,1.4%
CC(C)NCC1(COc2ccccc2)C[C@@H](O)[C@@H](O)C1 (some centres undefined),x,x,x,x,12.3%[176 µM],x
COc1ccc(C2C(C#N)=C(N)Oc3cc(C)n(Cc4ccc5c(c4)OCO5)c(=O)c32)cc1 (centres undefined),x,-3.4,x,x,-13.9%,x
CC1=CCC2C(C1)C2(C)C (centres undefined),x,x,x,x,79.4µM*,x
CC(C)c1nc(NCCO)c(C#N)c2c1CCCC2,4.5%,-6.9,-14.0,-1.3,-3.5%,x
CCC(=O)Nc1nc(CC(=O)Nc2ccccc2OC)cs1,-8.8%,-0.3,-4.7,-8.6,8.7%,0.4%
CC1CCN(CC(=O)N2CCCc3c2c(=O)oc2ccc(OCc4ccccc4)cc32)CC1,u,-4.8,9.0,-36.8,4.1%,u

# Screening results: PubChem, National Center for Advancing Translational Sciences (NCATS)
